# Laboratory results: PubChem BioAssay (NCI)
# Compounds without any hit were thinned out: in the full panel of roughly 79,000, 15% have a hit. Values without a mark were called inactive. The source made the active and inactive calls. Cut-off read from the data, not from the text of the source: active = growth inhibition above about 70%; inactive = the rest.
# Legend:
# [1] = NCI Yeast Anticancer Drug Screen. Data for the rad50 strain (AID 155);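 note: 0% = growth of vehicle-only cultures of the same strain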; conditions: S. cerevisiae rad50 strain growth inhibition; at 50.0 µM; active compounds read high
# How it was run: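 Relative growth inhibition (compound vs vehicle) was measured in yeast with a defined repair-gene alteration.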
# [2] = NCI Yeast Anticancer Drug Screen. Data for the mec2-1 strain (AID 157); conditions: S. cerevisiae mec2-1 strain, at 50.0 µM, active compounds read high
# How it was run: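 Strain: mec2-1 (DNA repair/cell cycle alteration). Compound exposure, then growth measured; inhibition expressed relative to vehicle.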
# [3] = NCI Yeast Anticancer Drug Screen. Data for the sgs1 mgt1 strain (AID 161);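 note: 0% = growth of cultures given vehicle only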; conditions: S. cerevisiae sgs1 mgt1 strain, at 50.0 µM, active compounds read high
# How it was run: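 Mutant yeast exposed to compound; growth scored against vehicle-only wells.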
# [4] = NCI Yeast Anticancer Drug Screen. Data for the cln2 rad14 strain (AID 165);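 note: 0% = growth equal to vehicle treated cultures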; conditions: S. cerevisiae cln2 rad14 strain, at 50.0 µM, active compounds read high
# How it was run: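 Compounds are applied to the cln2 rad14 yeast strain, and growth is then compared with that of vehicle-treated cultures to give inhibition.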
# [5] = NCI Yeast Anticancer Drug Screen. Data for the bub3 strain (AID 167); conditions: S. cerevisiae bub3 mutant strain, at 50.0 µM, active compounds read high
# How it was run: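 Screening used yeast with an engineered genetic alteration affecting cell cycle control. Compound-exposed cultures were compared with vehicle cultures, and reduced growth was taken as inhibition.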
# [6] = NCI Yeast Anticancer Drug Screen. Data for the mlh1 rad18 strain (AID 175); conditions: S. cerevisiae mlh1 rad18 strain growth inhibition; at 50.0 µM; active compounds read high
# How it was run: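 Read-out is yeast growth inhibition, calculated against vehicle-only controls. The compound was applied to a strain engineered with DNA damage repair alterations.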
Structure (SMILES),growth inhibition [1],growth inhibition [2],growth inhibition [3],growth inhibition [4],growth inhibition [5] [%],growth inhibition [6]
CN(C(=O)c1ccco1)C(=S)N1CCN(c2ccccc2)CC1,-17%,-1.95%,-0.7%,10.2%,13.8,-13.3%
N#CC(C(=O)C(N)=O)c1nc2ccccc2s1 (centres undefined),20.2%,9.45%,19.4%,5.8%,-9.5,2.25%
CC(C)(CCN)[N+](=O)[O-],-5.15%,9.15%,17.9%,-88.3%,5.55,-2.5%
CC(=O)c1c(O)ccc2c1CC(CC=O)O2 (centres undefined),18.6%,-1.05%,-20.9%,0.75%,9.05,-21.4%
C=CCc1ccc(OC(=O)Nc2ccc(S(=O)(=O)NC3CCCCC3)cc2)c(OC)c1,33.7%,8.85%,44.7%,33.1%,,44.4%
CN(C)c1ccc2c(N(C)C)cc(N(C)C)[n+](C)c2c1,7.8%,-23.1%,-12.8%,15.2%,,-22.4%
COC(=O)C(O)C(O)C(O)C(O)C(O)CO (centres undefined),-1.4%,-12.1%,0.25%,-45.4%,,-5.3%
Nc1cc(Cc2ccccc2)ccc1O,42.5%,25.8%,58.8%,18.8%,,46.7%
Clc1ccccc1/C=C/c1ccnnc1,15.8%,18.6%,-3.65%,7%,,12.8%
N=C(N)N1CCC(N2CCOCC2)CC1,14.7%,-18.4%,-12.6%,-24.4%,,-52.5%
COC(=O)C1(Cc2ccccc2)Cc2cc3c(cc2C1=O)CCC3 (centres undefined),20.9%,3.75%,8.5%,2.2%,,-7.65%
O=C(O)C1C=CC2OC2C1C(=O)O (centres undefined),2.9%,-28.2%,-5.95%,-31.9%,,4.7%
CCN(CC)C(=O)C1CCN(Cc2c[nH]c3ccccc23)CC1,-3.05%,-6.85%,-10.2%,-53%,,-0.2%
C/C(CC(=O)Nc1cccc(Cl)c1C)=N\N=C(N)N,-10.2%,-27.6%,-15.2%,19.4%,,-8.9%
O=C(CN(C(=O)OC12CC3CC(CC(C3)C1)C2)C(=O)OC12CC3CC(CC(C3)C1)C2)Oc1ccc([N+](=O)[O-])cc1,7.75%,7.15%,7.35%,31.8%,,-0.85%
CC(=O)c1c(C)n(-c2ccccc2)c2c1nnc1ccccc12,3.3%,3.65%,22.2%,-8.65%,,4.15%
CC1(C)C(=O)CC[C@]2(C)[C@H]3C(=O)C=C4[C@H]5C[C@@](C)(C(=O)O)CC[C@]5(C)CC[C@@]4(C)[C@]3(C)CC[C@@H]12,-4.8%,-5.95%,-3.85%,-16.1%,,-0.95%
CCCNC(=O)Nc1ccc(Nc2ccccc2)cc1,5.9%,2.5%,-0.5%,4.4%,,2%
CCN(S(C)(=O)=O)S(C)(=O)=O,-7.5%,-2.5%,-4.65%,-37%,,-15.8%
Nc1ccc(Cn2ccc(=O)[nH]c2=O)cc1,-14.4%,3.2%,0.25%,-26.9%,,-0.8%
COc1ccc(/C=C2\N=C(c3ccc(Cl)cc3)OC2=O)cc1Br,10.2%,-2.15%,21.5%,5%,,17.3%
CCN(CC)CCOc1ccc2ccccc2c1C(Cc1ccccc1)NCCO (centres undefined),-13.2%,1.95%,-20.2%,-19.6%,,3.05%

Structure (SMILES),growth inhibition [1],growth inhibition [2],growth inhibition [3],growth inhibition [4],growth inhibition [5] [%],growth inhibition [6]
C/C(=N/O)c1sc(-c2nc(C)c(/C(C)=N\O)s2)nc1C,-1.7%,-19.3%,4.7%,4.85%,,3.05%
N=C(N)C=O,-12.4%,0.3%,5.45%,0.05%,,-7.95%
Cn1cnc2c(=O)[nH]cnc21,12.9%,-12.7%,-2.4%,-4.8%,,-8.5%
C=COC(=O)c1ccccc1O,-32.7%,-34%,-22.3%,3.8%,,-5.55%
C1CCC(NCSC2=NCCS2)CC1,36.5%,-4.7%,0.05%,-29.8%,,1.9%
COCC(C)(CO)CC(C)CO (centres undefined),-13%,-25.8%,-0.15%,-42%,,-1.4%
Cc1cc[n+]2c(c1)-c1cc(C)cc[n+]1CC2,26.7%,1.15%,14.3%,-10.8%,,6.3%
COC(=O)[C@@H]1[C@H](O)CC[C@H]2[C@@]1(C)CC[C@@H](C)[C@]2(COC(C)=O)CC(=O)c1ccoc1,-27.1%,-32.2%,-37%,-27.1%,,-45.8%
Nc1nnc(/C=C/c2ccc(Cl)cc2)o1,-26.5%,-8.15%,-14.9%,2.9%,,-11.3%
CC(C)CCCC(C)C1CCC2(C)C3CCC(C(C)O)C(C)(CCCO)C3CCC12C (centres undefined),47.8%,27.4%,61.4%,38.1%,,55.9%
[N-]=[N+]=Nc1nc2c(N)ncnc2n1C1OC(CO)C(O)C1O (centres undefined),23.4%,16.4%,6.15%,-22.8%,,20.9%
O=C1NCCCC1O (centres undefined),0.5%,-16.5%,8%,5.35%,,-2.9%
O=C1CSC(c2ccc([N+](=O)[O-])cc2)N1c1nc(-c2ccc3c(c2)CCCC3)cs1 (centres undefined),32.1%,2.85%,21.1%,9.3%,,31.5%
O=C(CCc1ccccc1Cl)CC(=O)CC(O)(c1ccccc1)c1ccccc1,68%,57.5%,70.5% (active),42.2%,,61.9%
CC(=O)Nc1ccccc1Cc1nc2ccccc2c(=O)[nH]1,15.7%,12.6%,25.1%,7.9%,,16.8%
CCCCC1OCCOC1C1COCCO1 (centres undefined),-7.25%,-21.9%,-10.8%,-6%,,6.7%
CCOC(=O)c1ccc(N)c(C(O)(C(F)(F)F)C(F)(F)F)c1,94.5% (active),90.7% (active),94.1% (active),86.3% (active),,95.6% (active)
COC(=O)CC(c1ccc2c(c1)OCO2)N1CCOCC1 (centres undefined),-6.3%,31.3%,19.5%,-6.1%,,42.9%
O=c1c2ccccc2nc(-c2ccccc2)n1NC(=S)Nc1ccccc1,-27.9%,-42.6%,-39.8%,-13.8%,,-19%
Cc1cc(C)c(C2[C@H]3C(=O)N(c4ccc(Cc5ccc(N6C(=O)[C@@H]7ON(c8ccccc8)C(c8c(C)cc(C)cc8C)[C@@H]7C6=O)cc5)cc4)C(=O)[C@H]3ON2c2ccccc2)c(C)c1 (some centres undefined),27.6%,31.8%,19.8%,25.2%,,24.2%
CSC1(SC2=NCCN2)SC2(NCCN2)S1,1.75%,-10.8%,-41.6%,-24.1%,,-18.1%
Cc1ccc(/C(O)=C/c2nc3ccc([N+](=O)[O-])cc3nc2/C=C(\O)c2ccc(C)cc2)cc1,13.8%,-3.45%,-23.1%,-28.6%,,-14%
